According to PubChem BioAssay AID540253 (National Center for Advancing Translational Sciences (NCATS), 2011):
The whole screen tested about 340,000 compounds, of which about 240 (0.071%) were called active. The entries come from a sample that favours actives as a whole. A number with no mark means an inactive call. The call rests on the fitted dose curve.

molecular target: Snurportin-1 (Homo sapiens) + GTP-binding nuclear protein Ran (Homo sapiens) + Importin subunit beta-1 (Homo sapiens) (UniProt O95149+P62826+Q14974); test: qHTS Assay for Inhibitors of RanGTP induced Rango (Ran-regulated importin-beta cargo) - Importin beta complex dissociation; settings: Biochemical FRET Rango-importin beta; series mostly up to 46.1 µM; activity change, negative = inhibition: at the top concentration; further: nearly all actives have a fitted effect of over 45% in size; on activity change, negative = inhibition: % of control where 0% means no effect
Source text: NIH Molecular Libraries Probe Production Centers Network [MLPCN] NIH Chemical Genomics Center [NCGC] MLPCN Grant: R03 MH090808-01A1 Assay Submitter (PI): Petr Kalab NCGC Assay Overview: The small GTPase Ran regulates transport of macromolecules between the nucleus and the cytoplasm (nuclear transport) and has important functions in mitotic spindle assembly, nuclear envelope (NE) formation and nuclear pore complex (NPC) assembly. RanGTP gradient is thought to promote spindle assembly by providing a spatial clue to microtubule nucleation and Aurora A activation. Because the localized release and binding of importin alpha cargos relays this spatial clue to SAFs, inhibitors of the Rango - importin beta complex can then be used in further understanding their role in cell cycle specifically in mitosis progression. […] Activation of Aurora A has been linked to different types of cancer and a number of Aurora kinase inhibitors are being developed as potential canter therapeutics; therefore, identified inhibitors of this complex could be developed into potential anti-mitotic probes for cancer treatment. Purified recombinant proteins Rango - importin beta and RanGTP-RCC1 stock premixes were provided by the assay submitter. The assay used a fluorescence resonance energy transfer (FRET) Rango biosensor that contains the IBB of human snurportin 1 flanked by yellow fluorescent protein (EYFP) at the amino terminus and cerulean CFP10 at the carboxy terminus. […] RanGTP binding to the complex (in the presence of RCC1) releases the Rango from the complex. The flexibility of the IBB in the freed Rango allows the donor - acceptor fluorophores to interact, resulting in a high FRET signal. Inhibitors will therefore be identified based on the ability to interfere with the FRET signal increase. DMSO treated and no RanGTP-RCC1 (buffer only) wells were used as negative and positive controls respectively. FRET readings were obtained at two time points. FRET reading prior to importin beta addition (pre-read) were used flag potential compound interference; FRET reading after importin beta addition (post-read) were used to identify inhibitors.
NCGC Assay Protocol Summary: Two and a half uL/well of Rango- importin beta premix solution (0.1 uM Rango, 0.25 uM importin beta, 1x PBS, 1mM DTT, 0.02% Tween-20, 0.1% BSA final concentrations) was dispensed into 1536-well assay plates (Greiner, solid black medium-binding plates) with Aurora Discovery BioRAPTR Flying Reagent Dispenser (FRD; Beckton-Dickenson). Compound solution (23 nL) was transferred to the assay plate using Kalypsys pin tool equipped with a 1536-pin tool and incubated at room temperature for 5 min followed by a FRET pre-read using the PerkinElmer Envision plate reader. Two and a half uL/well of RanGTP-RCC1 premix solution (0.6 uM Ran, 2mM GTP, 0.2 uM RCC1, 1x PBS, 1mM DTT, 0.02% Tween-20, 0.1% BSA final concentrations) were then added and incubated at room temperature giving a final reaction volume of 5uL. After 45min FRET post-read was obtained via the Envision plate reader using the same optics and settings as the pre-read (CFP/YFP optimized dual optical module D450/D505; excitation mirror CFP 430/24 nm; and emission filters CFP 486/10 nm and YFP 530/10 nm).
Potency means the concentration at half of the fitted maximal effect.

SMILES | activity change, negative = inhibition [%] | Potency
CCc1c(Nc2ccccc2C)nc(N)[nH]c1=O | -7.12 | 
C[C@]12CCC(=O)C=C1C=CC1C2CC[C@@]2(C)C1CC[C@@]21CCC(=O)O1 (some centres not stated) | 1.93 | 
NC(=O)C1CCN(C(=O)c2cc(S(=O)(=O)N3CCN(c4ccccc4)CC3)ccc2Cl)CC1 | 25.5 | 
CC1(C)C(=O)CCC2(C)C1=CCC1C2C(=O)CC2(C)C1CCC2(O)C(=O)CO (configuration not stated) | 24.8 | 
CCc1c(Nc2ccccc2Cl)nc(N)[nH]c1=O | 4.91 | 
C=CCOC(=O)N1CCC2CC1c1cc(-c3ccc(OC)cc3)ccc12 (configuration not stated) | 8.87 | 
O=C1OCC2=C1C(c1ccc(Cl)cc1)c1cc3c(cc1O2)OCO3 (configuration not stated) | 5.14 | 
COC(=O)c1ccc(NCc2cc(O)ccc2O)cc1 | -7.48 | 
CC(=O)Oc1ccc2c(C)c(CC(C)O)c(=O)oc2c1 (configuration not stated) |  | 9.2 µM [inconclusive] (active)
O=C(O)C1C2C=CC(O2)C1C(=O)Nc1ccccn1 (configuration not stated) | 1.27 | 
CC1=CC(=NNS(=O)(=O)c2ccc([N+](=O)[O-])cc2)CC(C)(C)C1 | -0.346 | 
COc1ccc(C2NCCCC2c2ccccc2)cc1 (configuration not stated) | 0.162 | 
COCCN(C(=O)C(C)N1C(=O)c2ccccc2C1=O)c1c(N)n(CC(C)C)c(=O)[nH]c1=O (configuration not stated) | -2.86 | 
COc1ccc(-c2ccc3c(c2)[C@@H]2C[C@H](N(C)S(=O)(=O)c4ccccc4)[C@H]([C@H](C)O)C(=O)N2CC3)cc1 | -9.19 | 
Cc1ccc(S(=O)(=O)n2oc(=O)c(C3CCCCC3)c2N)cc1 | -10.6 | 
COc1cc2c(cc1OC)C(c1cccc([N+](=O)[O-])c1)=NCC2 | 4.37 | 
COC(=O)c1ccc(CNC(=O)Cn2cc(C)c(=O)[nH]c2=O)cc1 | -5.5 | 
C(#CCN1CCOCC1)CCCN1CCOCC1 | -7.44 | 
CN1C(c2ccc(F)cc2)=CS/C1=C(/C#N)c1nnc2n1-c1ccccc1SC2 | 0.615 | 
COc1cccc(CC(=NO)c2cccc(OC)c2)c1 | -1.39 | 
Cc1nn(-c2ccc(F)cc2)c(Cl)c1/C=C(/CCC(=O)O)c1nc2ccccc2s1 | -9.2 | 
COC(=O)Cc1c(C)c2ccc(OCC(=O)NCc3ccc4c(c3)OCO4)cc2oc1=O | -12.3 | 
CC(=NNC(=O)c1ccncc1)c1ccc(Cl)c(Cl)c1 | -0.0471 | 

SMILES | activity change, negative = inhibition [%] | Potency
O=C(CCC(=O)N1CCN(S(=O)(=O)c2ccc(Cl)cc2)CC1)NCc1cccc(C(F)(F)F)c1 | -1.43 | 
CCN1CCC(O)(/C=C/c2ccc(C)cc2)C(C(=O)/C=C/c2ccc(C)cc2)C1 (configuration not stated) | -9.76 | 
Cc1nc2ccccc2nc(=O)c1NNc1ccc([N+](=O)[O-])cc1 |  | 14.6 µM [inconclusive] (active)
CN(C)c1ccc(CSc2ccccc2)cc1 | -10.4 | 
O=C(Nc1c(Br)cc2c(c1Br)Cc1ccccc1-2)C(F)(F)F | -9.71 | 
O=C(Nc1ccn(CCCNCc2ccc3[nH]ccc3c2)c(=O)n1)OCc1ccccc1 | -18 | 
c1ccc(C(=NNc2nc3ccccc3s2)c2ccccn2)cc1 | 2.54 | 
O=C(NN=Cc1ccc([N+](=O)[O-])cc1)C1CC1 | 0.979 | 
COCCNc1ncnc2c1nc1n2CCCC1 | 11.7 | 
O=C1C2C3C=CC(C3)C2C(=O)N1c1ncc([N+](=O)[O-])s1 (configuration not stated) | 2.52 | 
c1ccc2c(c1)OC1OC2Oc2ccccc21 | 1.32 | 
COc1ccc(NS(=O)(=O)c2ccc(N3CCOCC3)c(NC(=O)/C=C/C(=O)O)c2)cc1 | -3.29 | 
CCCCC(=O)NC(c1ccc(OC)c(OC)c1)c1ccc2cccnc2c1O (configuration not stated) | 0.729 | 
COc1ccc(NC(=O)/C(N=Nc2cccc(S(=O)(=O)Nc3ccc(SC(F)F)cc3)c2)=C(\C)O)cc1 | -19.4 | 
Cc1c(CCC(=O)O)c(=O)oc2cc(OCc3ccc(Br)cc3)ccc12 | 18.2 | 
COc1cccc(/C=N/Nc2ccc(S(=O)(=O)Nc3ccccc3C(=O)O)cc2[N+](=O)[O-])c1O | 27.9 | 
O=C(/C=C/Nc1ccc(S(=O)(=O)Nc2cnc3ccccc3n2)cc1)c1cccnc1 |  | 3.26 µM [inconclusive] (active)
OCCN1CCN(CCO)C1=S | -2.38 | 
CCOc1ccc(S(=O)(=O)N2CCN(C(=O)c3oc4ccccc4c3C)CC2)cc1 | 21 | 
Cc1nc(N)sc1-c1ccccc1 | 12.3 | 
O=C(Cc1ccc(S(=O)(=O)N2CCOCC2)s1)Nc1ccc(Br)c(C(F)(F)F)c1 | -10.6 | 
CCOC(=O)C1(C)NC(c2ccco2)C2C(=O)N(c3ccccc3)C(=O)C21 (configuration not stated) | 1.12 | 
CC(NC(=O)c1ccccc1)C(=O)Nc1ccccc1 (configuration not stated) | 2.79 | 

SMILES | activity change, negative = inhibition [%] | Potency
COCCNc1nc2nonc2nc1N1CCCC1c1nccs1 (configuration not stated) |  | 18.4 µM [inconclusive] (active)
O=C(Cc1ccc(Cl)cc1)c1ccccc1 | -16.1 | 
Oc1c(CN2CCOCC2)ccc(CN2CCOCC2)c1O | -11.4 | 
Cc1ccc(S(=O)(=O)N2CCN(C(=O)COC(=O)/C=C/c3cccc(Cl)c3)CC2)c(C)c1 | -18.9 | 
CCCCN=C1N/C(=C\c2ccco2)C(=O)N1c1ccccc1 |  | 14.6 µM [inconclusive] (active)
CCOC(=O)C1CCCN(C(=O)Cn2ncc3c(=O)oc4ccc(C)cc4c32)C1 (configuration not stated) | -6.21 | 
Cc1ccccc1N1CCN(C(=O)c2cccnc2)CC1 | -6.59 | 
COCCNc1nc2nonc2nc1N(C)Cc1ccc(C)cc1 | -7.61 | 
CCCCN1CC(CO)Oc2cccc(F)c2S1(=O)=O (configuration not stated) | -9.79 | 
C/C(=N\Nc1ccc(Cl)nn1)c1ccccc1O | -0.572 | 
O=C(NN=CC=Cc1ccccc1)C(O)C(O)C(=O)NN=CC=Cc1ccccc1 (configuration not stated) | -0.0781 | 
C=CCN1C=C(C(=O)c2ccccc2)C(=O)CC1 | 1.6 | 
O=C(O)c1ccccc1/C=N/Nc1ccc(S(=O)(=O)Nc2ccc(Cl)cc2)cc1[N+](=O)[O-] | -1.28 | 
COc1ccc(CC(=O)NC(C)c2ccc(Cl)c(Cl)c2)cc1S(=O)(=O)N1CCOCC1 (configuration not stated) | -14.4 | 
CCOC(=O)C1=NN(c2ccc(Cl)cc2)/C(=C/C2=NCCc3cc(OC)c(OC)cc32)S1 | 0.611 | 
Oc1cccc(CCc2ccccn2)c1 | 2.99 | 
CN(O)C(=S)c1ccccc1 | 16.2 | 
CCOc1cc(C(=O)Nc2ccc(S(=O)(=O)Nc3cnc4ccccc4n3)cc2)cc(OCC)c1OCC | 32.9 | 
COc1ccc(C(CNC(=O)c2cccc(S(=O)(=O)Nc3ccc(Br)cc3)c2)N(C)C)cc1 (configuration not stated) | -6.82 | 
C=C(C)CNC(=S)Nc1ccc(S(=O)(=O)Nc2cnc3ccccc3n2)cc1 | 23.2 | 
COC(=O)C1=C(C)N(c2ccc(Br)cc2)C(=O)/C1=C\c1ccco1 | -5.05 | 
